Laboratory results reported in PubChem BioAssay (NCI).
Compounds without any hit were thinned out: in the full panel of roughly 79,000, 15% have a hit. Values without a mark were called inactive. Activity calls are given as the source filed them. Cut-off read from the data, not from the text of the source: active = growth inhibition above about 70%; inactive = the rest.

Tests used:
[1] = NCI Yeast Anticancer Drug Screen. Data for the rad52 strain (AID 147);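 note: 0% = growth of vehicle-treated control cultures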; conditions: S. cerevisiae rad52 mutant growth inhibition, stronger effect = higher value
Procedure, shortened: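 DNA repair-defective yeast; compound exposure; growth scored against vehicle controls.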

[2] = NCI Yeast Anticancer Drug Screen. Data for the wt1 strain (AID 149);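 note: 0% = growth of vehicle-treated wt1 cultures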; conditions: S. cerevisiae wt1 strain (SPY 50644) growth inhibition, stronger effect = higher value
Procedure, shortened: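 Compounds are added to wt1 yeast cultures. Growth is then measured. Inhibition is expressed relative to vehicle-treated controls.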

[3] = NCI Yeast Anticancer Drug Screen. Data for the rad50EPP+ strain (AID 151);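 note: 0% = growth of vehicle-treated control cultures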; conditions: S. cerevisiae rad50 mutant strain, stronger effect = higher value
Procedure, shortened: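 rad50EPP+ yeast treated with test compounds. Readout: growth vs vehicle control.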

[4] = NCI Yeast Anticancer Drug Screen. Data for the mec2-1 strain (AID 157); conditions: S. cerevisiae mec2-1 strain, stronger effect = higher value
Procedure, shortened: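 Growth inhibition is read against vehicle-treated controls after compound exposure of the mec2-1 yeast strain, which is defective in DNA damage repair or cell cycle control.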

[5] = NCI Yeast Anticancer Drug Screen. Data for the rad14 strain (AID 159);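 note: 0% = growth of vehicle-treated control cultures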; conditions: S. cerevisiae rad14 strain growth inhibition, stronger effect = higher value
Procedure, shortened: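 A mutant yeast strain defective in DNA damage repair is treated with compound; inhibition of its growth is scored against untreated, vehicle-exposed cultures.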

[6] = NCI Yeast Anticancer Drug Screen. Data for the sgs1 mgt1 strain (AID 161);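 note: 0% = growth of cultures given vehicle only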; conditions: S. cerevisiae sgs1 mgt1 strain, stronger effect = higher value
Procedure, shortened: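 Yeast cells carrying a defined DNA-repair defect were exposed to test compounds. Growth inhibition was measured relative to vehicle-treated controls.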

[7] = NCI Yeast Anticancer Drug Screen. Data for the CLN2oe strain (AID 163);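 note: 0% = growth of vehicle-only control cultures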; conditions: S. cerevisiae CLN2oe strain, stronger effect = higher value
Procedure, shortened: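 Compound-treated yeast; growth vs vehicle ctrl = % inhibition. Genetically altered strain (cell-cycle control).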

[8] = NCI Yeast Anticancer Drug Screen. Data for the cln2 rad14 strain (AID 165);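 note: 0% = growth equal to vehicle treated cultures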; conditions: S. cerevisiae cln2 rad14 strain, stronger effect = higher value
Procedure, shortened: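 Growth inhibition, relative to vehicle-treated controls, is the read-out. The test organism is a yeast strain with defined genetic alterations, cln2 rad14.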

[9] = NCI Yeast Anticancer Drug Screen. Data for the bub3 strain (AID 167); conditions: S. cerevisiae bub3 mutant strain, stronger effect = higher value
Procedure, shortened: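 Steps: expose the mutant yeast strain to compound; grow alongside vehicle-treated cultures; measure growth; express inhibition against the vehicle cultures.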

[10] = NCI Yeast Anticancer Drug Screen. Data for the wt2 strain (AID 169);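 note: 0% = growth of vehicle-treated yeast cultures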; conditions: S. cerevisiae wt2 strain growth inhibition, stronger effect = higher value
Procedure, shortened: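 Compound exposure of yeast; growth compared with vehicle controls; inhibition reported.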

[11] = NCI Yeast Anticancer Drug Screen. Data for the sgs1 strain (AID 173);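 note: 0% = growth of vehicle-only control cultures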; conditions: S. cerevisiae sgs1 mutant, stronger effect = higher value
Procedure, shortened: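 Compounds applied to genetically altered yeast; growth compared with vehicle-treated cultures to give % inhibition.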

[12] = NCI Yeast Anticancer Drug Screen. Data for the mlh1 rad18 strain (AID 175); conditions: S. cerevisiae mlh1 rad18 strain growth inhibition, stronger effect = higher value
Procedure, shortened: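 Cells of a genetically altered yeast strain, deficient in DNA damage repair, were treated with compound. Their growth was then compared with that of vehicle-treated cultures to give inhibition.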

[13] = NCI Yeast Anticancer Drug Screen. Data for the rad18 strain (AID 177); conditions: S. cerevisiae rad18 mutant growth inhibition, stronger effect = higher value
Procedure, shortened: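 Compounds are applied to a repair-deficient yeast strain, and growth is compared with that of vehicle-treated cultures to give percent inhibition.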

[14] = NCI Yeast Anticancer Drug Screen. Data for the mgt1 strain (AID 153); conditions: S. cerevisiae mgt1 mutant growth inhibition, stronger effect = higher value
Procedure, shortened: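 Growth inhibition relative to vehicle controls was scored for the mgt1 yeast strain after compound exposure.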

[15] = NCI Yeast Anticancer Drug Screen. Data for the rad50 strain (AID 155);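 note: 0% = growth of vehicle-only cultures of the same strain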; conditions: S. cerevisiae rad50 strain growth inhibition, stronger effect = higher value
Procedure, shortened: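 Inhibition values express reduced yeast growth in compound-treated cultures relative to vehicle-treated controls.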

[16] = NCI Yeast Anticancer Drug Screen. Data for the mlh1 strain (AID 171);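 note: 0% = growth of vehicle-treated control cultures of the same strain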; conditions: S. cerevisiae mlh1 strain growth inhibition, stronger effect = higher value
Procedure, shortened: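 Compounds are applied to a genetically altered yeast strain, and its growth is compared with that of vehicle-treated cultures to give percent inhibition.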

[17] = at 5.0 µM (retest, dose inferred, filed as 0.5)
[18] = at 50.0 µM (retest, dose inferred, filed as 5.0)

N#Cc1sc2c(c1OC(=O)c1ccco1)c(=O)n(-c1ccccc1)c(=S)n2-c1ccccc1
growth inhibition ([1]; at 1.2 µM): 0% | growth inhibition ([1]; at 3.7 µM): 1% | growth inhibition ([1]; at 11.0 µM): -1% | growth inhibition ([1]; at 33.0 µM): 0% | growth inhibition ([1]; at 100.0 µM): 0% | growth inhibition ([2]; at 1.2 µM): -3% | growth inhibition ([2]; at 3.7 µM): -4% | growth inhibition ([2]; at 11.0 µM): -1% | growth inhibition ([2]; at 33.0 µM): -1% | growth inhibition ([2]; at 100.0 µM): 0% | growth inhibition ([3]; at 1.2 µM): 9% | growth inhibition ([3]; at 3.7 µM): 6% | growth inhibition ([3]; at 11.0 µM): 11% | growth inhibition ([3]; at 33.0 µM): 8% | growth inhibition ([3]; at 100.0 µM): 5% | growth inhibition ([4]; at 1.2 µM): -1% | growth inhibition ([4]; at 3.7 µM): -1% | growth inhibition [4, 17]: 7% | growth inhibition ([4]; at 11.0 µM): -2% | growth inhibition ([4]; at 33.0 µM): -6% | growth inhibition [4, 18]: 82% (active) | growth inhibition ([4]; at 50.0 µM): 95% (active) | growth inhibition ([4]; at 100.0 µM): 0% | growth inhibition ([5]; at 1.2 µM): 1% | growth inhibition ([5]; at 3.7 µM): 1% | growth inhibition ([5]; at 11.0 µM): 3% | growth inhibition ([5]; at 33.0 µM): 2% | growth inhibition ([5]; at 100.0 µM): -2% | growth inhibition [6, 17]: 0% | growth inhibition [6, 18]: 95% (active) | growth inhibition ([6]; at 50.0 µM): 95.7% (active) | growth inhibition ([7]; at 1.2 µM): -2% | growth inhibition ([7]; at 3.7 µM): -1% | growth inhibition ([7]; at 11.0 µM): 4% | growth inhibition ([7]; at 33.0 µM): -1% | growth inhibition ([7]; at 100.0 µM): -6% | growth inhibition [8, 17]: 23% | growth inhibition [8, 18]: 91% (active) | growth inhibition ([8]; at 50.0 µM): 94% (active) | growth inhibition ([9]; at 1.2 µM): 0% | growth inhibition ([9]; at 3.7 µM): -4% | growth inhibition [9, 17]: 13% | growth inhibition ([9]; at 11.0 µM): -3% | growth inhibition ([9]; at 33.0 µM): 0% | growth inhibition [9, 18]: 91% (active) | growth inhibition ([9]; at 50.0 µM): 95.4% (active) | growth inhibition ([9]; at 100.0 µM): -6% | growth inhibition ([10]; at 1.2 µM): -1% | growth inhibition ([10]; at 3.7 µM): -1% | growth inhibition ([10]; at 11.0 µM): -2% | growth inhibition ([10]; at 33.0 µM): -9% | growth inhibition ([10]; at 100.0 µM): 3% | growth inhibition ([11]; at 1.2 µM): 0% | growth inhibition ([11]; at 3.7 µM): 1% | growth inhibition ([11]; at 11.0 µM): 0% | growth inhibition ([11]; at 33.0 µM): 1% | growth inhibition ([11]; at 100.0 µM): 0% | growth inhibition [12, 17]: 59% | growth inhibition [12, 18]: 94% (active) | growth inhibition ([12]; at 50.0 µM): 95.2% (active) | growth inhibition ([13]; at 1.2 µM): 0% | growth inhibition ([13]; at 3.7 µM): 1% | growth inhibition ([13]; at 11.0 µM): -17% | growth inhibition ([13]; at 33.0 µM): 2% | growth inhibition ([13]; at 100.0 µM): -1%

N#C/C(=C/N1C(=O)/C(=C/c2ccc([N+](=O)[O-])cc2)SC1=S)c1nc2ccccc2s1
growth inhibition ([1]; at 1.2 µM): 5% | growth inhibition ([1]; at 3.7 µM): 9% | growth inhibition ([1]; at 11.0 µM): 18% | growth inhibition ([1]; at 33.0 µM): 36% | growth inhibition ([1]; at 100.0 µM): 77% (active) | growth inhibition ([3]; at 1.2 µM): 19% | growth inhibition ([3]; at 3.7 µM): 45% | growth inhibition ([3]; at 11.0 µM): 69% | growth inhibition ([3]; at 33.0 µM): 86% (active) | growth inhibition ([3]; at 100.0 µM): 87% (active) | growth inhibition ([14]; at 1.2 µM): 1% | growth inhibition ([14]; at 3.7 µM): 3% | growth inhibition ([14]; at 11.0 µM): 5% | growth inhibition ([14]; at 33.0 µM): 11% | growth inhibition ([14]; at 100.0 µM): 66% | growth inhibition ([15]; at 1.2 µM): -2% | growth inhibition ([15]; at 3.7 µM): -6% | growth inhibition [15, 17]: -4% | growth inhibition ([15]; at 11.0 µM): 0% | growth inhibition ([15]; at 33.0 µM): 40% | growth inhibition [15, 18]: 23% | growth inhibition ([15]; at 50.0 µM): 87.3% (active) | growth inhibition ([15]; at 100.0 µM): 79% (active) | growth inhibition ([4]; at 1.2 µM): 9% | growth inhibition ([4]; at 3.7 µM): 11% | growth inhibition [4, 17]: -1% | growth inhibition ([4]; at 11.0 µM): 18% | growth inhibition ([4]; at 33.0 µM): 34% | growth inhibition [4, 18]: 16% | growth inhibition ([4]; at 50.0 µM): 81.7% (active) | growth inhibition ([4]; at 100.0 µM): 67% | growth inhibition ([5]; at 1.2 µM): 3% | growth inhibition ([5]; at 3.7 µM): 4% | growth inhibition ([5]; at 11.0 µM): 13% | growth inhibition ([5]; at 33.0 µM): 40% | growth inhibition ([5]; at 100.0 µM): 84% (active) | growth inhibition [6, 17]: 7% | growth inhibition [6, 18]: 48% | growth inhibition ([6]; at 50.0 µM): 85.6% (active) | growth inhibition ([7]; at 1.2 µM): 8% | growth inhibition ([7]; at 3.7 µM): -1% | growth inhibition ([7]; at 11.0 µM): 3% | growth inhibition ([7]; at 33.0 µM): 16% | growth inhibition ([7]; at 100.0 µM): 55% | growth inhibition [8, 17]: -16% | growth inhibition [8, 18]: 30% | growth inhibition ([8]; at 50.0 µM): 61.1% | growth inhibition ([9]; at 1.2 µM): -2% | growth inhibition ([9]; at 3.7 µM): 4% | growth inhibition [9, 17]: -18% | growth inhibition ([9]; at 11.0 µM): 9% | growth inhibition ([9]; at 33.0 µM): 26% | growth inhibition [9, 18]: 34% | growth inhibition ([9]; at 50.0 µM): 86% (active) | growth inhibition ([9]; at 100.0 µM): 63% | growth inhibition ([10]; at 1.2 µM): 1% | growth inhibition ([10]; at 3.7 µM): 4% | growth inhibition ([10]; at 11.0 µM): 8% | growth inhibition ([10]; at 33.0 µM): 31% | growth inhibition ([10]; at 100.0 µM): 75% (active) | growth inhibition ([16]; at 1.2 µM): 5% | growth inhibition ([16]; at 3.7 µM): 6% | growth inhibition ([16]; at 11.0 µM): 13% | growth inhibition ([16]; at 33.0 µM): 37% | growth inhibition ([16]; at 100.0 µM): 82% (active) | growth inhibition ([11]; at 1.2 µM): 11% | growth inhibition ([11]; at 3.7 µM): 18% | growth inhibition ([11]; at 11.0 µM): 30% | growth inhibition ([11]; at 33.0 µM): 61% | growth inhibition ([11]; at 100.0 µM): 82% (active) | growth inhibition [12, 17]: 13% | growth inhibition [12, 18]: 55% | growth inhibition ([12]; at 50.0 µM): 87.8% (active) | growth inhibition ([13]; at 1.2 µM): 19% | growth inhibition ([13]; at 3.7 µM): 33% | growth inhibition ([13]; at 11.0 µM): 48% | growth inhibition ([13]; at 33.0 µM): 69% | growth inhibition ([13]; at 100.0 µM): 82% (active)
